V-ATPase pH: regulators of yeast V-ATPase proton pumping, primary screen, pHLuorin cytosolic pH fluorescence; actives 0.37% (n = 350,000); S. cerevisiae; response, % at 10 µM; in the data active = response mostly above about 7.3%, no sharp cut-off; inactive = mostly below about 5.4%; also: actives read high
CRFBP-R2 block: antagonists of CRF-BP/CRF-R2 complex, primary screen, cell-based, HEK293, calcium dye fluorescence, uHTS. CRF-induced calcium fluorescence. inhibition, % at 11.8 µM. actives 0.59% (n = 350,000). AID 588475, 2011;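 active = inhibition of the ligand-induced calcium signal above about 50% at the single tested concentration, limit read from the data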
CRFBP-R2 agonist: agonists of CRF-BP/CRF-R2 complex, primary screen, cell-based, HEK293, calcium dye fluorescence, uHTS | activation, % at 13.2 µM | CRF-binding protein / CRF receptor 2 complex (human) | actives 0.46% (n = 350,000) | AID 588473, 2011 | calcium dye fluorescence (FLIPR); percent of saturating CRF peptide response;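 active = activation of at least 50%, plus an integration ratio under a set limit after plate pattern correction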;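 also: plate controls were neutral control wells without compound for no effect and CRF at EC100 for full effect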
NTR1 agonist: agonists of human NTR1, primary screen, imaging, U2OS cells, beta-arrestin-GFP, high content; Neurotensin receptor type 1 (Homo sapiens), P30989; NTR1-U2OS beta-arrestin-GFP spot imaging, agonist mode; activation, % at 20 µM; actives 0.17% (n = 330,000); AID 493036, 2011;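 active = activation at or above 40% of the spot to cytoplasm intensity ratio, with at least 20 cells analyzed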;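 also: 0% = DMSO without peptide and 100% = 100 nM NTR1 peptide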
Target sequence (P30989 whole entry, looked up): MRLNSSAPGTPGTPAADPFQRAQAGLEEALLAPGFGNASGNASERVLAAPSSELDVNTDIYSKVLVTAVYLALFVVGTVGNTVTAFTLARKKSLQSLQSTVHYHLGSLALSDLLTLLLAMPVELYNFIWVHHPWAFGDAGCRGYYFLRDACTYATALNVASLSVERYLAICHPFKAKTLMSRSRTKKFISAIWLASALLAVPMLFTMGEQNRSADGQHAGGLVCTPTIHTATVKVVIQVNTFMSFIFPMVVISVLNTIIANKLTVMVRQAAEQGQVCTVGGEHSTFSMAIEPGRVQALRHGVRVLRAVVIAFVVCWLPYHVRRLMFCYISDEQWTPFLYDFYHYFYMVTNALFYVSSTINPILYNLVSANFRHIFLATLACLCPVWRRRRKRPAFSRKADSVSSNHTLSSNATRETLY
* hit, by the source's call; . = not tested or not shown. Only some compounds are listed: those with a hit (about 1.5% of all), similar ones and a draw of the others.

SMILES | V-ATPase pH | CRFBP-R2 block | CRFBP-R2 agonist | NTR1 agonist
COc1ccccc1/C=C/C=C1\Oc2c(ccc(O)c2CN2CCN(CCO)CC2)C1=O | -1.6 | -64.9 | 59.4* | -0.5
Cc1cc(NC(=O)CCC(=O)N(CC(=O)NC2CCCC2)Cc2ccc(F)cc2)no1 | 3.4 | 6.6 | -0.9 | -0.2
O=C1c2sc3nc4ccccc4n3c2C(=O)N1c1ccccc1Cl | 10.5* | -6.3 | 0.0 | 1.4
Cc1cc(C)c(NC(=O)COC(=O)c2cccc3c2C(=O)c2ccccc2C3=O)c(C)c1 | -1.6 | 27.0 | -1.1 | 3.5
COc1ccc(/C=C2\SC(=S)N(C(Cc3ccccc3)C(=O)O)C2=O)cc1 (stereo unspecified) | -5.1 | 58.3* | -1.1 | -0.1
CCCCc1nnc2c(N(C)S(=O)(=O)c3ccccc3)nc3ccccc3n12 | 3.1 | 58.9* | -0.2 | 2.8
COc1cc2c(cc1OC)CN(C1CCC(C)CC1)CC2 (stereo unspecified) | -0.6 | 7.0 | 2.6 | -1.0
O=S(=O)(NCC1(N2CCOCC2)CCCCC1)c1ccc(Cl)cc1C(F)(F)F | -1.4 | -48.5 | 55.9* | 1.9
O=C(Nc1ccn(CCCNCc2ccccc2)c(=O)n1)OCc1ccccc1 | -0.8 | 3.9 | 1.1 | .
Cc1ccc(-c2nnc(NC(=O)c3ccco3)o2)c(C)c1 | 0.0 | 0.6 | 3.4 | 0.3
O=C(Nc1nnc(S(=O)(=O)N2CCCC2)s1)c1cccc([N+](=O)[O-])c1 | -0.9 | 24.0 | -0.3 | 1.4
Cc1ccc(S(=O)(=O)/N=C(/c2ccc(F)cc2)N2CCOCC2)cc1 | 0.8 | -1.1 | -2.3 | -0.2
COc1cc(Br)ccc1C1CC(=O)C(C)C(c2ccc(Br)cc2OC)N1 (stereo unspecified) | -2.1 | 8.0 | 2.4 | 2.4
COC1=C/C(=C/c2c(N)n3cc(C)sc3nc2=O)C=CC1=O | 2.3 | -70.1 | 60.7* | 0.3
CCN1C(=O)[C@H]2[C@@H](c3ccc(-c4cccc(Cl)c4)c(OC)c3)N3CCCC[C@@]3(C(=O)OC)[C@H]2C1=O | 2.1 | -14.2 | 0.6 | 6.1
O=C(CCCOC(=O)c1ccc(O)cc1O)c1ccc(Br)cc1 | -1.9 | 8.1 | 0.5 | 6.7
CCc1ccc(S(=O)(=O)NCC2(N3CCOCC3)CCCCC2)cc1 | 1.8 | -21.7 | 53.7* | 0.9
CC1(C)CC(=O)C2=C(C1)OC(N)=C(C#N)C2C#Cc1ccccc1 (stereo unspecified) | 2.1 | 2.2 | 14.5 | 0.8
CCOc1ccc(/C=C2\SC(=S)N(CCC(=O)Nc3ccccc3C(=O)O)C2=O)cc1 | -2.0 | 55.0* | -3.3 | 4.7
Cc1cc(OCc2nc(-c3ccncc3)no2)cc(C)c1Cl | 4.5 | -4.0 | 0.4 | -1.1
Nc1nc(Sc2c([N+](=O)[O-])cc(C(F)(F)F)cc2[N+](=O)[O-])n[nH]1 | -2.8 | 9.0 | -1.1 | 6.3
COc1ccc(S(=O)(=O)N(C)CC(=O)NC2CC2)cc1OC | -3.2 | 1.6 | 0.7 | 0.3
CCCCn1c(N)c(N(CC(C)C)C(=O)CN2C(=O)c3ccccc3C2=O)c(=O)[nH]c1=O | 6.5 | -7.6 | 0.3 | 0.2
c1ccc(CSc2ncnc3c2cnn3Cc2ccccc2)cc1 | 17.5* | 47.5 | 7.0 | 3.6
Cc1cccc(-n2ncc3c2CCCC3NC(=O)CCN2CCCO2)c1C (stereo unspecified) | 2.4 | -2.3 | 1.2 | 1.0
SMILES | V-ATPase pH | CRFBP-R2 block | CRFBP-R2 agonist | NTR1 agonist
Cc1cccc(N2CCN(C(=O)CCc3nc4ccccc4c(=O)[nH]3)CC2)c1C | 0.9 | 74.3* | -4.8 | -0.5
COC(=O)c1cccc(N(CC(=O)NC2CCCC2)C(=O)CNC(=O)c2cccs2)c1 | -2.3 | 7.6 | -0.7 | 2.1
C=C(C)COc1ccc(-c2nc(N)ncc2-c2ccc(OC)c(OC)c2)c(O)c1 | 0.0 | -75.9 | -8.4 | 2.0
COc1cccc(C(=O)OCC(=O)NCCC2=CCCCC2)c1 | 0.0 | 102.8* | -5.5 | -0.1
CCCCn1c(N)c(N(CC(C)C)C(=O)CSCc2cccc(C)c2)c(=O)[nH]c1=O | 3.8 | 2.7 | 0.0 | 3.3
O=C(Nc1ccccc1C(=O)Nc1nnc(C(F)(F)F)s1)c1ccccc1Cl | 4.1 | 50.2* | 49.0 | 4.9
Cc1ccccc1C(=O)Nc1scc(-c2ccc(Br)cc2)c1C(=O)O | 3.7 | 67.8* | -1.3 | 0.2
O=C(N/N=C/c1ccc(O)c(O)c1)c1ccc(CSc2cccc3cccnc23)cc1 | 0.4 | 77.4* | -1.2 | -1.6
COc1cccc(NC(=O)C2CCC(CNS(=O)(=O)c3cccc4cccnc34)CC2)c1 (stereo unspecified) | -0.4 | -17.2 | -0.2 | 0.6
CC(C)CSC1=NSC2=NC(=O)/C(=C\c3coc4ccccc4c3=O)C(=N)N12 | -5.5 | -332.8 | 313.6* | -0.9

Assay outcomes as filed in PubChem BioAssay.
